The panel holds about 79,000 compounds, 15% with a hit somewhere; the sample as a whole holds those more often. The source made the active and inactive calls. Rule as the data show it: active = growth inhibition above about 70%; inactive = the rest.
Tests used:
[1] = NCI Yeast Anticancer Drug Screen. Data for the rad50 strain (AID 155);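 also: 0% = growth of vehicle-only cultures of the same strain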; conditions: S. cerevisiae rad50 strain growth inhibition; at 50.0 µM; active compounds read high
Procedure, shortened: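 A DNA repair-deficient yeast mutant serves as the test organism; compound-induced growth inhibition is calculated against vehicle-treated cells.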

[2] = NCI Yeast Anticancer Drug Screen. Data for the mec2-1 strain (AID 157); conditions: S. cerevisiae mec2-1 strain, at 50.0 µM, active compounds read high
Procedure, shortened: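 Using mec2-1 yeast: add compound, measure growth, express inhibition versus vehicle-treated cultures.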

[3] = NCI Yeast Anticancer Drug Screen. Data for the sgs1 mgt1 strain (AID 161);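 also: 0% = growth of cultures given vehicle only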; conditions: S. cerevisiae sgs1 mgt1 strain, at 50.0 µM, active compounds read high
Procedure, shortened: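 Percent growth inhibition was derived by comparing compound-exposed mutant yeast with vehicle-exposed cultures. The strain carries alterations in DNA damage repair.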

[4] = NCI Yeast Anticancer Drug Screen. Data for the cln2 rad14 strain (AID 165);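 also: 0% = growth equal to vehicle treated cultures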; conditions: S. cerevisiae cln2 rad14 strain, at 50.0 µM, active compounds read high
Procedure, shortened: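 Yeast strain cln2 rad14, bearing defects in cell cycle control and DNA repair, serves as the test system; values reflect growth inhibition compared with vehicle.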

[5] = NCI Yeast Anticancer Drug Screen. Data for the bub3 strain (AID 167); conditions: S. cerevisiae bub3 mutant strain, at 50.0 µM, active compounds read high
Procedure, shortened: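 Inhibition values come from growth of compound-treated mutant yeast normalised to vehicle-treated controls.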

[6] = NCI Yeast Anticancer Drug Screen. Data for the mlh1 rad18 strain (AID 175); conditions: S. cerevisiae mlh1 rad18 strain growth inhibition; at 50.0 µM; active compounds read high
Procedure, shortened: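 Steps: expose repair-defective yeast to compound; measure growth; express inhibition against vehicle-treated controls.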

Measured: growth inhibition

C1CCCCC/C2=C(\CCCC1)CSCCCS2
inactive: [1] -25.8% | [2] -19.9% | [3] -16.1% | [4] -14.6% | [5] 0.55% | [6] -36.5%

C/C=C(\C)C(=O)OC1CC(OC(=O)/C(C)=C/C)C2(C)C3C(=O)C=C(C)C2C3C1(C)C (configuration not stated)
inactive: [1] 18.8% | [2] 5.85% | [3] 34.6% | [4] 25.6% | [5] 3.05% | [6] 6.8%

Nc1cccc2c(S(=O)(=O)O)cccc12
inactive: [1] -2.9% | [2] -3.15% | [3] -11.9% | [4] -66.7% | [5] 0.3% | [6] 0.75%

CCOC1C(Br)Cn2c(=O)c3cc4ccccc4cc3c(=O)n2C1C (configuration not stated)
inactive: [1] 61.2% | [2] 8.15% | [3] 21.6% | [4] 44.3% | [5] 33.6% | [6] 33.2%

c1ccc(CSc2ccc3ccccc3c2)cc1
inactive: [1] -4.3% | [2] -20.1% | [3] -13.5% | [4] -51.8% | [5] -4.1% | [6] -29.9%

CC1=C(C)CC2(CC1)C(=O)C1(CCC(C)=C(C)C1)C2=O (configuration not stated)
inactive: [1] 25.2% | [2] 0.7% | [3] -2.8% | [4] 14.1% | [5] 17% | [6] 15.6%

O=S(=O)(c1ccc(NC(=S)N2CCOCC2)cc1)N1CCCCC1
inactive: [1] -3.45% | [2] 1.1% | [3] -10.1% | [4] 1.6% | [5] -5.95% | [6] 8.65%

CCOC(=O)c1nn2c(nc1=O)sc1ccc3ccccc3c12
inactive: [1] -22% | [2] -5.7% | [3] 7.8% | [4] 32.1% | [5] 25% | [6] 2.05%

CCOC(=O)C(C(=O)OCC)c1cc(-c2cc3ccccc3o2)oc(=O)c1C#N
inactive: [1] 47.7% | [2] 20.5% | [3] 10.2% | [4] 15.8% | [5] -4.15% | [6] 30.1%

O=CNCC(=O)Nc1ccccc1
inactive: [1] -8.4% | [2] -2.45% | [3] -3.45% | [4] -6.9% | [5] 10.8% | [6] -10.4%

CS(=O)CCNC(=O)NS(=O)(=O)c1ccc(Cl)cc1 (configuration not stated)
inactive: [1] -2% | [2] -18.9% | [3] -11.3% | [4] -10.2% | [5] 3.05% | [6] -3.15%

N#CC(C(=N/NC(N)=S)/C(=N\NC(N)=S)C(C#N)c1ccccc1)c1ccccc1 (configuration not stated)
inactive: [1] -34.5% | [2] -5.35% | [3] -30.8% | [4] -8.25% | [5] -14.2% | [6] -15.7%

O=C(C[n+]1ccncc1)c1ccccc1
inactive: [1] -20.8% | [2] -18.7% | [3] -6.35% | [4] -6.25% | [5] -10.2% | [6] 2.65%

CCC(C)C1CCCCC1 (configuration not stated)
inactive: [1] -13% | [2] -15.9% | [3] -3.35% | [4] 3.85% | [5] -12.8% | [6] 0.75%

C(=C\c1ccc2ccc(/C=C/c3ccccc3)cc2c1)/c1ccccc1
inactive: [1] -15.2% | [2] 14.7% | [3] 12.1% | [4] -26.8% | [5] 8.25% | [6] -17.1%

CCCCNC(=O)c1ccccc1N
inactive: [1] -20.2% | [2] -6.15% | [3] -30.7% | [4] -8% | [5] -16% | [6] -22.4%

O=C(/C=C/c1ccc(O)cc1)c1ccc(Cl)cc1
inactive: [1] -17.7% | [2] -22.9% | [3] -18.6% | [4] -36.9% | [5] 20.4% | [6] -16.4%

Cc1ccc(NC(=O)/C(CC(=O)c2sc(Nc3ccccc3Cl)nc2C)=N\Nc2ccc([N+](=O)[O-])cc2[N+](=O)[O-])c(C)c1
inactive: [1] -1% | [2] 17.1% | [3] 4.25% | [4] -12.1% | [5] 4.55% | [6] -4.25%

Nc1ncnc(N)c1NC(=O)CCCc1ccccc1
inactive: [1] 5.85% | [2] 18.6% | [3] -2.95% | [4] 1% | [5] 33.5% | [6] 15.9%

COC(=O)c1c(O)c2c(c3c1OC(C)(C)CC3)OC(C)(C)CC2
inactive: [1] -13.3% | [2] 0.1% | [3] -17.1% | [4] -2.55% | [5] 8.05% | [6] 11.4%

CC1(C)CC(=O)c2c(N)n[nH]c2C1
inactive: [1] -0.35% | [2] 3.1% | [3] -8.55% | [4] -2.2% | [5] 1.35% | [6] -15%

O=C(OC1COC(OCc2ccccc2)C(OC(=O)c2ccccc2)C1OC(=O)c1ccccc1)c1ccccc1 (configuration not stated)
inactive: [1] 8% | [2] -24.4% | [3] 3.1% | [4] -30.3% | [5] 0.4% | [6] 2.75%

CCOc1ccc(/C=C(\NC(=O)c2ccccc2)C(=O)Nc2ccccc2)cc1OC
inactive: [1] 4.8% | [2] -12.6% | [3] -4.45% | [4] -25.6% | [5] -0.15% | [6] 2.1%

COc1ccc(C(=O)c2ccc(Cl)s2)cc1
inactive: [1] 8.4% | [2] -4.85% | [3] 22.4% | [4] -13.2% | [5] 21% | [6] 5.1%

COc1ccc(CCNC(=S)NCCc2ccc(OC)c(OC)c2)cc1OC
inactive: [1] -17.1% | [2] -17.1% | [3] 2.1% | [4] 20.2% | [5] 34.5% | [6] -1.4%

C#CCN(CC#C)C(=O)C(=O)c1c[nH]c2ccc(OC)cc12
inactive: [1] 41.2% | [2] 0.9% | [3] 56.8% | [4] 44.5% | [5] 52.4% | [6] 51%

CCCc1c(Cl)nc(Cl)nc1Cl
inactive: [1] -8.75% | [2] 26.8% | [3] 11.8% | [4] -54.8% | [5] 5.2% | [6] -22.4%

O=C(O)CCCCCCCCC(=O)c1cc(O)ccc1O
inactive: [1] -5.3% | [2] 42.1% | [3] 35.7% | [4] -7.25% | [5] 20.4% | [6] 7.9%

CSC#CC(Sc1c(Cl)c(Cl)c(Cl)c(Cl)c1Cl)=C(Sc1c(Cl)c(Cl)c(Cl)c(Cl)c1Cl)Sc1c(Cl)c(Cl)c(Cl)c(Cl)c1Cl
inactive: [1] 2.55% | [2] -0.8% | [3] -1.7% | [4] -3.6% | [5] -0.6% | [6] -15.5%

CNC(=O)OCc1c(COC(=O)NC)c(C)n(-c2ccc(OC)cc2)c1C
inactive: [1] 20.9% | [2] 3.55% | [3] 42.1% | [4] 15.8% | [5] 31.3% | [6] 42.8%

O=C(CCl)Nc1cc2ccccc2c2ccccc12
inactive: [1] 0.65% | [2] -23.6% | [3] -10.9% | [4] 1.6% | [5] 9.6% | [6] 8.6%

CC(=O)Oc1ccc(/C=C/c2ccccn2)cc1
inactive: [1] 6.6% | [2] -1.75% | [3] -1.5% | [4] -55.1% | [5] 3.75% | [6] 15.3%

O=C1CN(c2ccc(Cl)cc2)C(=O)CN1/N=C/c1ccc(O)c(O)c1
inactive: [1] -37.1% | [2] -10.8% | [3] 4.4% | [4] -16.9% | [5] -7.65% | [6] -4.95%

c1ccc(-c2c[s+]cc(-c3ccccc3)c2)cc1
active: [1] 98.7% | [2] 98.9% | [3] 99.2% | [4] 98.5% | [5] 78.2% | [6] 99.2%

O/N=C1/CCSc2ccccc21
inactive: [1] 21% | [2] -8.9% | [3] 17.1% | [4] 16.2% | [5] 28.4% | [6] 8.25%

O=C(O)Cc1ccc(Br)cc1
inactive: [1] 29.4% | [2] -8.95% | [3] 11.9% | [4] 10.8% | [5] 1.1% | [6] 5.7%

N#CC(/C(=N\NC(N)=S)C(=O)NC1C2CC3CC(C2)CC1C3)c1ccc(Cl)cc1 (configuration not stated)
inactive: [1] 29.2% | [2] 10.2% | [3] 19.8% | [4] 10.1% | [5] 15.4% | [6] 25.4%

Reference: PubChem BioAssay (NCI)
